Screens from PubChem BioAssay.
Compounds with a hit are over-represented: about 2.3% of the library has one in this group of screens.
CHO-K1 Ca ag = counter-screen for M1 agonists: effect in parental CHO-K1 cells | Fluo-8 calcium fluorescence; scaled to maximal ATP response, vehicle zero | activation, % at 3 µM | actives 0.48% (n = 360,000) | AID 602248, 2012; in the data active means activation above about 15%;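 further: untransfected CHO-K1 host cells lacking M1 receptor as counterscreen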
CHO-K1 Ca PAM = nonselective calcium activators in parental CHO-K1 cells, primary screen, counter-screen for M1 PAM project, cell-based, Fluo-8 calcium fluorescence, full deck, 1536-well | ATP EC20; 0% at ATP EC20, 100% at ATP max | activation, % at 3 µM | actives 0.02% (n = 360,000) | AID 602247, 2012;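 active means activation above the run cutoff, the mean activation of all test compounds plus 3 SD, cut at about 40% in these data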;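 further: peak over basal fluorescence ratio in a 140 s read after ATP addition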
M1 ag = human M1 muscarinic receptor agonists, primary screen, Fluo-8 calcium fluorescence, CHO-K1 cells, HTS. CHO-K1 hM1, agonist mode; 0% DMSO, 100% acetylcholine EC100. Muscarinic acetylcholine receptor M1 (Homo sapiens), P11229. actives 0.33% (n = 360,000). activation, % at 3 µM;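 active means activation above the run's mean compound activation plus 3 SD, cut at about 16% in these data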;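 further: peak over basal fluorescence ratio within a 140 s kinetic read after compound addition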
Target sequence (P11229 whole entry, looked up): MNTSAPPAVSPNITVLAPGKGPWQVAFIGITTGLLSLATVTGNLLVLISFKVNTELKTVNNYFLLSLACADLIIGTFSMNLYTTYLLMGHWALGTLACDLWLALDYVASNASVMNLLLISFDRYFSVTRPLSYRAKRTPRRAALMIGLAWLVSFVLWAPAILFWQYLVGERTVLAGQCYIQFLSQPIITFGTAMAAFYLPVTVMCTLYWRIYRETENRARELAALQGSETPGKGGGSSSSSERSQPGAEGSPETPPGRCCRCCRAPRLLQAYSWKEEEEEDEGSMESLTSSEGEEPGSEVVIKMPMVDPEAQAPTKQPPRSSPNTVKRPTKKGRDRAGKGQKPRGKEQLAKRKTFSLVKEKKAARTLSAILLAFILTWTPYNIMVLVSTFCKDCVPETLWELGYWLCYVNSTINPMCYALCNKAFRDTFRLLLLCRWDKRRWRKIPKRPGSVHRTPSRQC
CHO-K1 Ca antag = nonselective inhibitor or artifact in parental CHO-K1 cells; ATP-induced calcium, Fluo-8 fluorescence; inhibition, % at 3 µM; actives 0.6% (n = 360,000);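 active means inhibition above a per-plate cutoff, the plate's mean sample inhibition plus 3 SD, cut at about 24% in these data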;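 further: 0% = DMSO plus EC80 ATP and 100% = DMSO alone without ATP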
M1 PAM = human M1 muscarinic receptor positive allosteric modulators, primary screen, CHO-K1 cells, Fluo-8 calcium fluorescence, 1536-well. actives 0.088% (n = 360,000). CHO-K1 hM1, ACh EC20; 0% = ACh EC20, 100% = maximal ACh. Muscarinic acetylcholine receptor M1 (Homo sapiens), P11229. activation, % at 3 µM; in the data active means activation above about 19%, passing the limit was not always enough
M1 antag = human M1 muscarinic receptor antagonists, primary screen, CHO-K1 cells, Fluo-8 calcium fluorescence, 1536-well | Muscarinic acetylcholine receptor M1 (Homo sapiens), P11229 | actives 1.3% (n = 360,000) | inhibition, % at 3 µM | AID 588852, 2011 | CHO-K1 hM1, ACh EC80 antagonist;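 active means percent inhibition above its own plate's cutoff, namely the mean of that plate's compound wells plus 3 SD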;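 further: peak over basal fluorescence ratio during 140 s after agonist addition; 0% = ACh EC80 plus DMSO and 100% = DMSO alone without agonist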
* = called active by the depositor; / = no result given.

SMILES	CHO-K1 Ca ag	CHO-K1 Ca PAM	M1 ag	CHO-K1 Ca antag	M1 PAM	M1 antag
CN(C)c1cc[n+](CC(=O)c2ccc(-c3ccccc3)cc2)cc1	-1	-11	-11	23	-30	42*
CN(c1cc(Cl)c2c(c1)OCO2)c1cc2c(c3c1ccn3C)C1CCC2C1 (centres undefined)	0	3	-6	27*	-3	4
O=C(Nc1ccc(C(=O)NCCCN2CCCCC2)cc1)C1=CSCCO1	6	-11	-1	2	-6	17
CCC(NC(=O)CCc1nnc(-c2cc(C)on2)o1)C12CC3CC(CC(C3)C1)C2 (centres undefined)	0	12	-4	-8	2	-5
CC(C)C[C@H]1CN=C(Nc2ccccc2)N1CCc1ccc(F)cc1	64*	-17	50*	23	-32	25
O=C(Cn1cc(C(=O)C(=O)N2CCOCC2)c2ccccc21)Nc1cccc(C(F)(F)F)c1	1	1	0	0	-1	1
CC1CC(C)(C)N(C(=O)CN2C(=O)CCC2=O)c2ccccc21 (centres undefined)	0	5	1	13	9	1
Cc1cc(/C=C2/C(=O)N(C)C(=S)N2C)ccc1N1CCCC1	3	-11	-2	8	-11	12
CCN(CC)CCOC(=O)C(Cc1ccco1)Cc1cccc2ccccc12 (centres undefined)	6	13	-5	-5	-25	59*
Cc1ccc(C(=O)NCCSc2snnc2C)cc1	0	-5	-5	43*	-5	2
O=C(NCCc1ccccc1C(F)(F)F)C1CCC(=O)N(CCCN2CCCC2=O)C1 (centres undefined)	0	-13	-1	4	17	-25
COc1cc(NC(=O)C2(C)CCCN2C)cc(OC)c1OC (centres undefined)	0	-14	-1	28*	8	-14
O=C(Nc1nnc(SCc2ccc(Cl)cc2)s1)C1CCCO1 (centres undefined)	0	-9	-2	31*	-2	3
CC(=O)Nc1ccc(SCC(=O)NC(=O)c2ccc(S(=O)(=O)N(C)C)cc2)cc1	1	15	-7	-14	8	-9
Cc1csc2ncnc(N3CCN(C(=S)Nc4ccc(C(F)(F)F)cc4)CC3)c12	11	-3	-2	20	-14	43*
COC(=O)c1cnc(Nc2nc(C(N)Cc3ccc(OC)cc3)cs2)nc1C(F)(F)F (centres undefined)	4	17	4	-2	3	-4
O=C(Nc1ccc(Cl)cc1)Nc1ccc(N2CCOCC2)cc1	4	13	-1	-12	-2	11
COc1cccc(Nc2ccc(-n3ccnc3)nn2)c1	15*	14	1	-3	11	-9
CCOc1ccccc1OCCN1CCC(Cc2ccccc2)CC1	3	14	-9	-2	-9	9
COC(=O)c1ccc(CN2CCCC(CCC(=O)NCc3ccc(C)o3)C2)cc1 (centres undefined)	0	27	53*	-10	-29	87*
CCN1CCN(C(=O)c2cc(COc3ccc4ncccc4c3)on2)CC1	11	14	3	-4	-2	10
O=C(Nc1ccc(N2CCCC2)cc1)c1ccc(Cl)cc1Cl	0	1	-6	-3	7	-11
CC(Oc1ccc(Br)cc1)C(=O)N(Cc1ccccc1)c1c(N)n(Cc2ccccc2)c(=O)[nH]c1=O (centres undefined)	0	6	-5	-7	0	-4
COc1ccccc1CCN1CCCC(CN(C)C(=O)c2ccoc2)C1 (centres undefined)	0	7	-5	-8	-20	44*
COc1cc(OC)cc(C(=O)NC(=S)NNC(=O)[C@H]2C[C@@H]2c2ccccc2)c1	14	18	43*	-5	2	-10
SMILES	CHO-K1 Ca ag	CHO-K1 Ca PAM	M1 ag	CHO-K1 Ca antag	M1 PAM	M1 antag
Cc1c(C(=O)c2ccc(N(C)C)cc2)c2ccccn2c1CCC#N	0	-18	0	25*	5	2
Cc1cc(=O)[nH]c(NNC(=O)c2ccc(Cl)cc2)n1	0	-1	1	-1	4	-14
Cc1[nH]c2ccccc2c1C(=O)CN1C(=O)NC2(CC(C)CC(C)(C)C2)C1=O (centres undefined)	35*	11	10	8	-2	12
C=CC(C)(O)CCCC(C)CCCC(C)CCCC(C)C (centres undefined)	1	-17	-2	3	-4	9
CC1(C)C(=O)Nc2ccccc2N1C(=O)COC(=O)CNS(=O)(=O)c1ccc(F)c(F)c1F	-1	-22	-5	24*	-4	4
CCN(CC)C(=O)C1CCN(Cc2ccc(OCc3ccccc3)c(OC)c2)CC1	1	3	-9	-10	0	-4
C=CCNC(=O)c1c(N)n(-c2ccc3c(c2)OCO3)c2nc3ccccc3nc12	1	7	-12	-15	-25	69*
CC(=O)Nc1cccc(NC(=O)C(C)N2c3cccc4cccc(c34)S2(=O)=O)c1 (centres undefined)	6	2	-1	-12	1	6
CN(C)CC#CCOC(c1ccccc1)c1ccccc1	0	-6	7	-12	-20	80*
CCCCN(C(=O)C1CCC1)c1c(N)n(CCC)c(=O)[nH]c1=O	0	-8	-2	-9	0	3
CCOC(=O)C1CCCN(C(=O)c2cc(-c3ccco3)nc3ccccc23)C1 (centres undefined)	2	15	25*	-15	-5	-12
C#Cc1ccc([C@H]2C=C(C(=O)NCc3ccccc3)O[C@@H](OCC)[C@@H]2CCCO)cc1	0	16	-14	-18	-40	63*
Clc1ccc(OCCCCN2CCCCC2)cc1	1	0	-9	11	-11	16
CCN(CC)S(=O)(=O)c1ccc2c(c1)c(=O)c(C(=O)NCCc1ccc(OC)c(OC)c1)cn2C	1	15	-4	-10	9	-16
CC1(C(=O)NCc2ccc(Cl)cc2)CCN1C(=O)c1cccc(F)c1 (centres undefined)	0	26	-8	-17	12	-21
CN(C1CCCCC1)S(=O)(=O)c1ccc(S(=O)(=O)N2CCCC2)cc1	5	1	-3	-15	-24	32*
COc1ccccc1N(C)S(=O)(=O)c1ccc(C(=O)NCC2CCCCC2)cc1	6	-16	-4	4	-15	22
COC(=O)c1ccc(S(=O)(=O)NCCc2ccccc2OC)n1C	18*	4	-2	3	3	-5
